PubChem BioAssay AID1159580 (chemical genetic matrix, 2015)
The whole screen tested about 5,500 compounds, of which about 2,000 (36%) were called active. About 18% were inconclusive and are not listed. Rule as the data show it: active = normalized growth mostly below about 0.91 (no sharp cut-off); inconclusive = no clear call, values can overlap the other calls; inactive = mostly above about 0.92. This is one part of the list.

Experiment: chemical genetic growth profiling, strain panel (AID 1159580);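 also: tested at 20 µM; growth read once vehicle control cultures reached saturation at 30 °C; 1 = growth at the plate median or of vehicle wells; lower values mean less growth of the strain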
Conditions: growth OD

Measured: normalized growth

Cc1cc(=O)oc2cc(O)c(O)cc12
inactive: S. cerevisiae deletion strains, locus YJR043C, strain POL32, active compounds read low 0.964 | S. cerevisiae deletion strains, locus YJR066W, strain TOR1, active compounds read low 0.913 | S. cerevisiae deletion strains, locus YKL009W, strain mrt4, active compounds read low 0.922 | S. cerevisiae deletion strains, locus YKL068W, active compounds read low 1.01 | S. cerevisiae deletion strains, locus YKL085W, strain MDH1 (second series), active compounds read low 1.02 | S. cerevisiae deletion strains, locus YKL085W, strain MDH1, active compounds read low 1.02 | S. cerevisiae deletion strains, locus YKL160W, strain elf1, active compounds read low 1 | S. cerevisiae deletion strains, locus YKL190W, strain CNB1, active compounds read low 1.01 | S. cerevisiae deletion strains, locus YKR001C, strain vps1, active compounds read low 0.934 | S. cerevisiae deletion strains, locus YKR026C, strain gcn3, active compounds read low 0.994 | S. cerevisiae deletion strains, locus YKR091W, strain srl3, active compounds read low 0.981 | S. cerevisiae deletion strains, locus YLL001W, strain dnm1, active compounds read low 0.995 | S. cerevisiae deletion strains, locus YLL026W, active compounds read low 0.989 | S. cerevisiae deletion strains, locus YLL041C, strain sdh2, active compounds read low 0.986 | S. cerevisiae deletion strains, locus YLR027C, strain aat2, active compounds read low 0.976 | S. cerevisiae deletion strains, locus YLR039C, strain RIC1, active compounds read low 0.945 | S. cerevisiae deletion strains, locus YLR058C, strain SHM2, active compounds read low 0.99 | S. cerevisiae deletion strains, locus YLR102C, strain apc9, active compounds read low 1.01 | S. cerevisiae deletion strains, locus YLR113W, strain HOG1, active compounds read low 0.954 | S. cerevisiae deletion strains, locus YLR221C, strain rsa3, active compounds read low 0.986 | S. cerevisiae deletion strains, locus YLR258W, strain gsy2, active compounds read low 1 | S. cerevisiae deletion strains, locus YLR262C, strain YPT6 (second series), active compounds read low 0.962 | S. cerevisiae deletion strains, locus YLR262C, strain YPT6, active compounds read low 1.01 | S. cerevisiae deletion strains, locus YLR268W, strain sec22, active compounds read low 0.983 | S. cerevisiae deletion strains, locus YLR320W, strain mms22, active compounds read low 0.987 | S. cerevisiae deletion strains, locus YLR330W, strain CHS5, active compounds read low 1 | S. cerevisiae deletion strains, locus YLR342W, strain FKS1 (second series), active compounds read low 0.992 | S. cerevisiae deletion strains, locus YLR342W, strain FKS1, active compounds read low 1.01 | S. cerevisiae deletion strains, locus YLR357W, strain rsc2, active compounds read low 1.01 | S. cerevisiae deletion strains, locus YLR370C, strain arc18, active compounds read low 0.982 | S. cerevisiae deletion strains, locus YLR371W, strain rom2, active compounds read low 1 | S. cerevisiae deletion strains, locus YLR384C, strain iki3, active compounds read low 0.993 | S. cerevisiae deletion strains, locus YLR418C, strain cdc73, active compounds read low 0.939 | S. cerevisiae deletion strains, locus YML016C, strain PPZ1, active compounds read low 0.994 | S. cerevisiae deletion strains, locus YML032C, strain rad52, active compounds read low 0.965 | S. cerevisiae deletion strains, locus YML120C, strain ndi1, active compounds read low 1 | S. cerevisiae deletion strains, locus YML124C, strain tub3, active compounds read low 1.01 | S. cerevisiae deletion strains, locus YMR058W, strain fet3, active compounds read low 0.989 | S. cerevisiae deletion strains, locus YMR078C, strain ctf18, active compounds read low 1 | S. cerevisiae deletion strains, locus YMR125W, strain sto1, active compounds read low 1.04 | S. cerevisiae deletion strains, locus YMR129W, active compounds read low 1 | S. cerevisiae deletion strains, locus YMR205C, strain PFK2, active compounds read low 1.02 | S. cerevisiae deletion strains, locus YMR223W, strain ubp8, active compounds read low 0.951 | S. cerevisiae deletion strains, locus YMR231W, strain pep5, active compounds read low 0.998 | S. cerevisiae deletion strains, locus YMR307W, strain GAS1, active compounds read low 1.01 | S. cerevisiae deletion strains, locus YNL067W, strain RPL9B, active compounds read low 0.994 | S. cerevisiae deletion strains, locus YNL071W, strain lat1, active compounds read low 0.988 | S. cerevisiae deletion strains, locus YNL128W, strain TEP1, active compounds read low 1.01 | S. cerevisiae deletion strains, locus YNL183C, strain NPR1, active compounds read low 0.902 | S. cerevisiae deletion strains, locus YNL209W, strain ssb2, active compounds read low 1 | S. cerevisiae deletion strains, locus YNL233W, strain BNI4, active compounds read low 0.961 | S. cerevisiae deletion strains, locus YNL248C, strain rpa49, active compounds read low 0.941 | S. cerevisiae deletion strains, locus YNL250W, strain rad50, active compounds read low 1.02 | S. cerevisiae deletion strains, locus YNL271C, strain bni1, active compounds read low 0.993 | S. cerevisiae deletion strains, locus YNL298W, strain CLA4, active compounds read low 0.961 | S. cerevisiae deletion strains, locus YNL307C, strain MCK1, active compounds read low 0.989 | S. cerevisiae deletion strains, locus YNL322C, strain KRE1 (second series), active compounds read low 0.995 | S. cerevisiae deletion strains, locus YNR049C, strain mso1, active compounds read low 0.989 | S. cerevisiae deletion strains, locus YNR052C, strain pop2, active compounds read low 0.974 | S. cerevisiae deletion strains, locus YOL006C, strain TOP1, active compounds read low 0.805 | S. cerevisiae deletion strains, locus YOL012C, strain htz1 1.25 | S. cerevisiae deletion strains, locus YOL147C, strain pex11, active compounds read low 0.993 | S. cerevisiae deletion strains, locus YOR001W, strain rrp6, active compounds read low 0.967 | S. cerevisiae deletion strains, locus YOR061W, strain CKA2, active compounds read low 1 | S. cerevisiae deletion strains, locus YOR069W, strain VPS5, active compounds read low 1.01 | S. cerevisiae deletion strains, locus YOR070C, strain gyp1, active compounds read low 0.99 | S. cerevisiae deletion strains, locus YOR080W, strain dia2, active compounds read low 0.975 | S. cerevisiae deletion strains, locus YOR083W, strain WHI5, active compounds read low 0.978 | S. cerevisiae deletion strains, locus YOR106W, strain vam3, active compounds read low 0.993 | S. cerevisiae deletion strains, locus YOR136W, strain idh2, active compounds read low 1 | S. cerevisiae deletion strains, locus YOR144C, strain elg1, active compounds read low 1 | S. cerevisiae deletion strains, locus YOR184W, strain ser1, active compounds read low 0.88 | S. cerevisiae deletion strains, locus YOR231W, strain MKK1, active compounds read low 0.904 | S. cerevisiae deletion strains, locus YOR265W, strain rbl2, active compounds read low 0.989 | S. cerevisiae deletion strains, locus YOR270C, strain vph1, active compounds read low 0.893 | S. cerevisiae deletion strains, locus YOR290C, strain snf2, active compounds read low 0.937 | S. cerevisiae deletion strains, locus YOR316C, strain cot1, active compounds read low 1 | S. cerevisiae deletion strains, locus YPL051W, strain arl3, active compounds read low 0.987 | S. cerevisiae deletion strains, locus YPL078C, strain atp4, active compounds read low 0.992 | S. cerevisiae deletion strains, locus YPL106C, strain sse1, active compounds read low 0.978 | S. cerevisiae deletion strains, locus YPL240C, strain hsp82, active compounds read low 0.994 | S. cerevisiae deletion strains, locus YPL256C, strain CLN2, active compounds read low 0.936 | S. cerevisiae deletion strains, locus YPR119W, strain clb2, active compounds read low 1.01 | S. cerevisiae deletion strains, locus YPR141C, strain kar3, active compounds read low 1.02 | S. cerevisiae deletion strains, locus YPR163C, strain tif3, active compounds read low 1.02 | S. cerevisiae deletion strains, locus YPR167C, strain met16, active compounds read low 0.981 | S. cerevisiae deletion strains, strain wtn01, active compounds read low 0.988 | S. cerevisiae strains, strain wild type, active compounds read low 1.01
